In all, about 68,000 sequences were measured (“fluorescence intensity (a.u.)”: median about 9,100, highest 2% from about 16,000 on). The full list was thinned out, with the highest values kept by preference.

Sequence of OsWRKY34 (Q0JBA9 entry or part of it): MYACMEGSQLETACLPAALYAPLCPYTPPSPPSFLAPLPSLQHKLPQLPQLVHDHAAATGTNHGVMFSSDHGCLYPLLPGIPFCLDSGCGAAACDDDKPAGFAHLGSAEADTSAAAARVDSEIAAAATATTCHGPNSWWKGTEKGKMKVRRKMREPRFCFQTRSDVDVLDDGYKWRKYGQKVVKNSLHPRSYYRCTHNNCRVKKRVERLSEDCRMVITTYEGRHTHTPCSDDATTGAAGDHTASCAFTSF

For this assay, the target named is OsWRKY34 (Oryza sativa, UniProt Q0JBA9 1-250). The assay is described as follows: protein-binding microarray (RPBM); PBS, 2% BSA, 51.3 ng/ul salmon testes DNA, 50 uM zinc acetate, 200 nM TF, 25 C, 1 h; high values mean tight binding. The following applies: protein: recombinant; tags: N-terminal polyhistidine and DsRed monomer fusion (pET32a); label: CyDye5-dUTP incorporated in the synthesized complementary strand; 3' TTTTT single-stranded linker to array surface; dsDNA, one strand shown. Put shortly:
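The binding signal is fluorescence intensity per feature, in arbitrary units, read on an Axon 4000B scanner. Polyhistidine- and DsRed-tagged transcription factors (N-terminal fusions) from E. coli BL21-CodonPlus were purified on Ni–NTA and applied at 200 nM for 1 h at 25 °C to a double-stranded, BSA-blocked custom Agilent array in buffer with 50 µM zinc acetate.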
In the case of “GAGGAGCTCGCCAATTGTTCCGCGTCATATCGCCAGCTCTCGGAGTCACCTAGTGCAG”, the binding signal was 9060 fluorescence intensity (a.u.). On to “CCATTAAAGCCAAGCCACTGTCCTTGTCCATCTTTGTCCACGGAGTCACCTAGTGCAG”, for which the binding signal was 8190 fluorescence intensity (a.u.).

Turning to “GGTGGTTGGCGCGCGTTTTCTTGTGTGGTTTTTTGTGTCGCGGAGTCACCTAGTGCAG”, the binding signal was 14200 fluorescence intensity (a.u.). The same measure for “ATCCACTCCAGTCCCGTCCCGTTTCCTTGCTGCCCGGCCGCGGAGTCACCTAGTGCAG”: 9660 fluorescence intensity (a.u.); for “AATTGGGAAAATTGGAACCGTGCCACTCCATCATGTTTTCCGGAGTCACCTAGTGCAG”: 8210 fluorescence intensity (a.u.); for “GTGTGTTGTTGTTCTTGTTTTGGTTCTTTTCTAGTAGTATCGGAGTCACCTAGTGCAG”: 8750 fluorescence intensity (a.u.). As for “ATTTCAGGCCCACTAGTCCGCTCTTCCTCTTCTTTTTTTTCGGAGTCACCTAGTGCAG”, the binding signal is 9840 fluorescence intensity (a.u.). “TGACGCCGTTGGTTTTTTTAAACATGTTTGACCATTCGTCCGGAGTCACCTAGTGCAG”: the binding signal is 8990 fluorescence intensity (a.u.). For the sequence “TTTCATTGTTTCCGCAGACACGCTTTTCAAACTACTAAACCGGAGTCACCTAGTGCAG”, the binding signal is 8080 fluorescence intensity (a.u.). In the case of “GGTGGTGGTGGTGGTGGTGGTGGTGTAGGAGGAGGAGGAGCGGAGTCACCTAGTGCAG” it was 27600 fluorescence intensity (a.u.); in that of “ACTTCCAAGTCTTCGACCGCGACACTCCTTACCCGCACGCCGGAGTCACCTAGTGCAG”, 8570 fluorescence intensity (a.u.).

For the sequence “TTCAGTTTTTGCTTGCAACGTTTGACCACTCGTCTTATTCCGGAGTCACCTAGTGCAG”, the binding signal was 15600 fluorescence intensity (a.u.). For “CACCGTTGATTTTTTTAAATATGTTTGACCGTTCGTTTTACGGAGTCACCTAGTGCAG”, the binding signal was 12000 fluorescence intensity (a.u.). Consider “TCATATGGGTTGGTGTATGTGTATTGTGAGTCTGTGTTTGCGGAGTCACCTAGTGCAG”, for which the binding signal is 8300 fluorescence intensity (a.u.). With “TTGTTTCTGTTCATTTTTCTCTATAGTACTTGCTAGGTGACGGAGTCACCTAGTGCAG”, the binding signal was 11500 fluorescence intensity (a.u.). For the sequence “GTTTGGCCATGGTGCCGTCGTTGTCTCGTTGATGCTTAGTCGGAGTCACCTAGTGCAG”, the binding signal was 10700 fluorescence intensity (a.u.).

For “CACTAGTTTTAGTTACTAACTTATGGCTCTTGTGCTATCACGGAGTCACCTAGTGCAG”, the binding signal is 8070 fluorescence intensity (a.u.). In the case of “TGGCCGGAGAGGGGAGATGGGGAGATGGGGAGAGGGGAGGCGGAGTCACCTAGTGCAG”, the binding signal was 9420 fluorescence intensity (a.u.). In the case of “CAAATGGCCCACCTGTCCTAGCTTGGCCCGGCCCGGGCACCGGAGTCACCTAGTGCAG”, the binding signal is 8680 fluorescence intensity (a.u.). As for “CCCTGGTGTTTGGATTTGGTTGTTCCTCGCGATTGCATTTCGGAGTCACCTAGTGCAG”, the binding signal was 15600 fluorescence intensity (a.u.). Take “CCTCCTTGTTGCGGTCGTCTTTCGCTCTATCTTCCTTGTCCGGAGTCACCTAGTGCAG”: the binding signal is 11100 fluorescence intensity (a.u.).

For the sequence “TGCGGGTTGTTTTGATTGACAATTTAGTGTTGGTGTTGTTCGGAGTCACCTAGTGCAG”, the binding signal was 9980 fluorescence intensity (a.u.).

In the case of “TTTGCAATATCAGGGGTGTGTTACATATGTATTTCGATTTCGGAGTCACCTAGTGCAG”, the binding signal is 12400 fluorescence intensity (a.u.). Take “AGCCTGGAAGCCCATTCAGCGGCGGGGTTGGGGCGGCAGGCGGAGTCACCTAGTGCAG”: the binding signal was 10200 fluorescence intensity (a.u.). Take “GAGTGACATTTGGGGTGGTTTTTGCAATTTTCTCTAAATTCGGAGTCACCTAGTGCAG”: the binding signal is 13000 fluorescence intensity (a.u.). In the case of “CTCCTGCCTGGGTTTGGTTTGGTTTGGCTTTGCTTCTTCCCGGAGTCACCTAGTGCAG”, the binding signal is 36800 fluorescence intensity (a.u.). On to “CCCCAATGAATCATAGGCTCAACCTGCTCCTGCTGCAACACGGAGTCACCTAGTGCAG”, for which the binding signal was 8040 fluorescence intensity (a.u.). Turning to “TCTGCTTTTATTCATCGGTTTCATTAATTGTTTCTGTTACCGGAGTCACCTAGTGCAG”, the binding signal is 17200 fluorescence intensity (a.u.). The same measure for “AACTCTTTCTGCCCACTTCCTCAACCCATGCTTATCTACCCGGAGTCACCTAGTGCAG”: 8240 fluorescence intensity (a.u.). “ATCACCGTCCCCGCTGCCGCCACCCGCCACTGCCGCAGCGCGGAGTCACCTAGTGCAG”: the binding signal is 10800 fluorescence intensity (a.u.).

For “AATGTTTGGGTTCGAATTTAGTGGGTGGGTTTGGAGTTTGCGGAGTCACCTAGTGCAG”, the binding signal is 12800 fluorescence intensity (a.u.). The same measure for “CTTTCTTTCTTTCTTTCTTCTTTTTTTTCTTTTTTTTTTGCGGAGTCACCTAGTGCAG”: 8640 fluorescence intensity (a.u.).

For “ACGGCCAGGCAAGCAAGCAAACGCCGCGGCTACCAATACCCGGAGTCACCTAGTGCAG”, the binding signal was 39600 fluorescence intensity (a.u.). For the sequence “TACTTTATCCGCGGCGGGTAGCTGGGGAGGGAGGGGAGGCCGGAGTCACCTAGTGCAG”, the binding signal is 22500 fluorescence intensity (a.u.).

“CCAGCCCACTGATTCCTCACCGAATTTTTTCATTTTTTTTCGGAGTCACCTAGTGCAG”: the binding signal was 9700 fluorescence intensity (a.u.).

With “AAACGCTATTGACTTTTTTTATAAATGTATGACCATTCGTCGGAGTCACCTAGTGCAG”, the binding signal is 10400 fluorescence intensity (a.u.).

“ATGTATGACGCCGTTGACTTTTCGACCAACGTTTATTCGTCGGAGTCACCTAGTGCAG”: the binding signal is 30200 fluorescence intensity (a.u.). For “GCTAGACACAGGCAACCAAACACACCCTAACACTCACTGTCGGAGTCACCTAGTGCAG”, the binding signal was 9290 fluorescence intensity (a.u.). For “GTTGTTCTTGGCGGCTAGGTCGTGGGGTTTTCTTGTTTCGCGGAGTCACCTAGTGCAG”, the binding signal was 22800 fluorescence intensity (a.u.).

Regarding “ATATTTAAAAAAGTCAACGGCGTCAAACATTTTGAGATAGCGGAGTCACCTAGTGCAG”, the binding signal is 9320 fluorescence intensity (a.u.). As for “CATCGGATATTGTATTATGGTGTTGTATGGGTTGTTCGGGCGGAGTCACCTAGTGCAG”, the binding signal was 14000 fluorescence intensity (a.u.). In the case of “GAAGGAGAAGGAGAGGGGAGGGGCTGACGGGTGGGGTCCACGGAGTCACCTAGTGCAG” it was 14000 fluorescence intensity (a.u.).

The values above are taken from publication PMC7819943, “Rice protein-binding microarrays: a tool to detect cis-acting elements near promoter regions in rice”.
